Screens: PubChem BioAssay, National Center for Advancing Translational Sciences (NCATS)
Most compounds without a hit are left out; they make up all but 1.2% or so of the library.
Eya2 phos inh: blocks the phosphatase activity of human Eya2; recombinant Eya2, OMFP fluorescence dephosphorylation (OMFP is methylfluorescein phosphate); Potency, µM (top dose mostly 76.9 µM), actives largely listed as inhibitors; actives 0.006% (n = 330,000)
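Eya2 protein (added as 0.2 uM solution) was preincubated with compound for 10 min at ambient temperature in 50 mM HEPES pH 7.5, 50 mM NaCl, 5 uM MgCl2, 0.05% BSA, 1 mM DTT. OMFP (added at 50 uM) then reacted 10 min; fluorescence read at 485/525 nm.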
Six1-Eya2 inh: blocks human Six1 binding to Eya2. Q15475+O00167. AlphaScreen GST-Six1/His-Eya2 binding, biochemical; hits give low values. activity change, % (no concentration beside the values). actives 0.56% (n = 360,000). AID 651725; in the data active means activity change below about -65%; inconclusive means mostly about -30% to -63%
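AlphaScreen luminescence read after one hour at 37 °C in darkness. Pin-transferred compounds met GST-Six1 and His-Eya2 protein (5X stock 250 nM/500 nM) plus glutathione donor and Ni-chelate acceptor beads (5X, 50 ug/mL).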
CtBP-E1A inh: blocks the CtBP interaction with E1A; AlphaScreen GST-E1A/His-CtBP binding, 1536-well; hits give low values; activity change, % (test concentration not listed); actives 0.49% (n = 340,000); AID 651724; in the data active means activity change below about -65%; inconclusive means mostly about -30% to -63%
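GST-E1A and His-tagged CtBP (125 nM each as 5X stock) were preincubated with pin-transferred compound for 2 h at 37 °C in the dark, then glutathione donor and nickel acceptor beads were added for 1 h before AlphaScreen reading.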
L3MBTL1 inh: inhibitors of human L3MBTL1; Q9Y468; AlphaScreen L3MBTL1–H3K9me1 peptide binding; Potency, µM (top dose mostly 57.1 µM), actives largely listed as inhibitors; actives 0.66% (n = 230,000); AID 485360; further: nearly all actives have a fitted effect of over 60% in size
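AlphaScreen assay: L3MBTL1 (50 nM final) was preincubated 30 min at room temperature with biotinylated H3(1-15)K9me1 peptide (75 nM final), then 30 min with library compounds; streptavidin donor and nickel chelate acceptor beads (10 ug/mL final) added, 30 min dark.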
uPA generation: inhibitors of cell surface uPA generation; cell surface uPA generation assay, qHTS; Potency, µM (series often up to 38.3 µM), usual class: inhibitors; actives 0.31% (n = 330,000); AID 540303; active means well fitted inhibition curve with a large enough effect; inconclusive means small, poorly fitted or top-dose-only effect; inactive means no such curve, though single readings can be large or run the other way; tested in mouse RAW 264.7 cells; further: nearly all actives have a fitted effect of over 55% in size
USP2a inh: inhibitors of human ubiquitin-specific protease USP2a; O75604; USP2 core, Ub-CHOP2 coupled fluorogenic reporter, 485/531; Potency, µM (highest dose often 38.3 µM), most hits filed as inhibitors; actives 0.01% (n = 330,000); AID 463254
Target sequence (O75604 whole entry, looked up): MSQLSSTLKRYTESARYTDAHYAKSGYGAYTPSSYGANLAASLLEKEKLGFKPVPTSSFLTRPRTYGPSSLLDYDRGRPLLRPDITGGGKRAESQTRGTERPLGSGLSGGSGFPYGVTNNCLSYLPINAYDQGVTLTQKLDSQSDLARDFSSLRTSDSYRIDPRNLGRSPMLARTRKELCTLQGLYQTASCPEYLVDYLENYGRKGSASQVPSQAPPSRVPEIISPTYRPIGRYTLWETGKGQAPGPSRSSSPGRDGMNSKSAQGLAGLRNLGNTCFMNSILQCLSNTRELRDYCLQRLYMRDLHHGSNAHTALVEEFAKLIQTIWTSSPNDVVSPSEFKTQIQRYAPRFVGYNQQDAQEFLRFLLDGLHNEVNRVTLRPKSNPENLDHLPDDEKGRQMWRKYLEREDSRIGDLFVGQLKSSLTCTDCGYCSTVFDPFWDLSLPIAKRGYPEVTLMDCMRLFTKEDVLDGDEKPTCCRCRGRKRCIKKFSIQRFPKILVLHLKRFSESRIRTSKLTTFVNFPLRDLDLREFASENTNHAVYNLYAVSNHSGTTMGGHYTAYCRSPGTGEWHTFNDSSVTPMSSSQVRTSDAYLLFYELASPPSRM
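Cell-free coupled assay: 10nM USP2 core preincubated 30min RT with compound in Tris-HCl pH 8.0/CaCl2/CHAPS buffer, then 25nM Ub-CHOP2 and 25nM reporter substrate; fluorescence (Ex 485/Em 531) read after 60min RT, normalized to NEM inhibition, concentration-response curves fitted.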
A number is an active result; 0 = inactive; ? = inconclusive; - = no result given; [ ] = another dose, or the depositor's remark. Unless noted, the call rests on the fitted dose curve; in most records, active means well fitted curve in the direction sought with a large enough effect; inconclusive means small, poorly fitted or top-dose-only effect, or another doubt; inactive means no such curve, though single readings can be large; an effect the other way counts as inactive or inconclusive.

SMILES	Eya2 phos inh	Six1-Eya2 inh	CtBP-E1A inh	L3MBTL1 inh	uPA generation	USP2a inh
COc1ccc(C2CC(=O)Nc3cc(OC)c(OC)cc32)cc1Br (centres undefined)	0	0	0	0	0	0
COc1ccc2nc(SCC(=O)Nc3cc(OC)c(OC)cc3C(=O)O)c(C)cc2c1	0	0	0	0	0	0
Oc1ccccc1/C=N/Nc1ccccc1	0	0	0	0	0	0
Cc1cc(NC(=O)c2ccco2)sc1C	0	0	0	0	0	0
C(=N\Nc1nc2ccccc2[nH]1)/c1ccccn1	0	?	-	-	?	0
COc1ccc(/C=C2\SC(=O)N(CCNC(=O)C3=COCCO3)C2=O)cc1	0	0	0	0	7.1µM	0
COc1ccc(-c2cc(C(F)F)n3ncc(C(=O)N4CCCCC4)c3n2)cc1	0	0	0	0	0	0
CCN(Cc1ccccc1)S(=O)(=O)c1ccc(C(=O)Nc2nnc(C3CC3)o2)cc1	0	0	0	0	3.5µM	0
COc1cc2nc(CN(C)Cc3nc4ccccc4c(=O)[nH]3)[nH]c(=O)c2cc1OC	0	-66	-66	-	-	0
COCCCNC(=O)Cc1c(C)c2c(cc(C)c3c(C(C)(C)C)coc32)oc1=O	0	0	0	-	0.28µM	0
COc1ccc(-c2nc(Cn3c(SCc4ccc(C)cc4)nc4ccncc43)c(C)o2)cc1OC	0	0	0	-	8.91µM	0
COC(=O)[C@@H](NS(=O)(=O)c1ccc(F)cc1Br)C(C)C	-	0	0	-	-	-
COc1ccccc1NC(=S)N(Cc1ccco1)Cc1cc2cccc(C)c2[nH]c1=O	0	0	0	0	0	0
COc1cc(C=CC(=O)N2CCN(CC(=O)N3CCCC3)CC2)cc(OC)c1OC	-	0	0	-	-	-
Cc1cccc(NC(=O)COC(=O)c2cccc3c2C(=O)c2ccccc2C3=O)c1C	0	-65	0	0	0	0
Cc1nc(SCC(=O)NCC2CCCO2)c2cc(-c3ccccc3)sc2n1 (centres undefined)	0	0	0	0	8.9µM	0
CN(C)c1ccc(-c2nc3ccccc3c(=O)[nH]2)cc1	0	0	0	0	1.41µM	0
CN(C)S(=O)(=O)c1ccc(C(=O)Nc2nnc(SCC(=O)NCC3CCCO3)s2)cc1 (centres undefined)	0	0	0	-	7.9µM	0
CCOC(=O)N1CCN(C(=O)C2CCN(S(=O)(=O)c3ccc(OC)cc3)CC2)CC1	0	0	0	0	0	0
COc1ccc([C@H]2/C=C\CN(Cc3ccc(N(C)C)cc3)[C@@H](C)C(=O)N2Cc2ccc(F)cc2)cc1	-	?	-65	-	0	-
Cc1nnc(N2C(=O)c3cccc4c([N+](=O)[O-])ccc(c34)C2=O)s1	0	0	-	0	10µM	0
O=C(CCN1CCN(C(c2ccccc2)c2ccccc2)CC1)N/N=C/c1ccc(O)cc1O	0	0	-73.4	0	0	0
O=Cc1ccc(OC(=O)/C=C/c2ccccc2)cc1	0	?	-94	-	0	0
CCc1cc(=O)oc2cc(C)c(CN3CCCC(C)C3)c(O)c12 (centres undefined)	0	0	0	11.2µM	-	0
CCCc1cc(=O)oc2c3c(cc(OCC(=O)N[C@@H](C)C(=O)O)c12)OC(C)(C)CC3	0	0	0	-	0	0
SMILES	Eya2 phos inh	Six1-Eya2 inh	CtBP-E1A inh	L3MBTL1 inh	uPA generation	USP2a inh
O=C(CCC1CCCN(C(=O)c2ccsc2)C1)N1CCN(c2ccccn2)CC1 (centres undefined)	?	0	0	0	0	0
CCOC(=O)CNC(=O)C1CCCN(c2ncccn2)C1 (centres undefined)	0	-83.1	?	0	0	0
COc1ccc(OC)c(NC(=O)CSc2ncnc3sc(C)cc23)c1	-	?	-73	-	0	-
COc1ccccc1NC(=O)CSc1nn2c(=O)c(C)nnc2s1	0	?	-82	-	0	0
Cc1ccc(CNC(=O)C2CCC(=O)N(Cc3cccc(C(F)(F)F)c3)C2)o1 (centres undefined)	-	0	0	-	0	-
COc1ccc(S(=O)(=O)N2CCOC2CNC(=O)C(=O)NCC(C)C)cc1 (centres undefined)	0	0	0	-	0	0
COc1ccc([C@H]2/C=C\CN(C(=O)CC(C)(C)C)[C@@H](C)C(=O)N2Cc2ccc(F)cc2)cc1	-	0	0	-	0	-
Cc1nc2ccccn2c1-c1csc(Nc2cccc(C(=O)O)c2)n1	0	?	-71.4	-	0	0
COc1ccc(CCN(C)S(=O)(=O)c2cn(C)c(=O)n(C)c2=O)cc1OC	0	0	0	0	0	0
Cc1cccc(NC(=O)c2onc3c2CCCC3)c1C	0	0	0	0	0	0
OCCNCCCCSc1ccc(Cl)cc1	0	0	-	0	8.91µM	0
CC(C)c1ccc(-n2c(-c3ccccc3)c[n+]3c2CCc2ccccc2-3)cc1	0	0	0	0	?	0
COc1cc(C)c2sc3ccccc3c(=O)c2c1NCCN(C)C	-	-74.9	0	-	-	-
Cc1ccc(C2=NCCn3c2c2ccc([N+](=O)[O-])cc2[n+]3[O-])cc1	0	0	0	0	0.708µM	0
Cc1cc(C(=O)Nc2nc(-c3ccccn3)cs2)ccc1[N+](=O)[O-]	0	-71	0	-	0	0
Nc1c(Br)cc(Br)c2c1[nH]c(=O)c1ccccc12	-	0	0	-	-	-
Oc1ccc2ccccc2c1N=Nc1ccccc1F	0	-87.9	?	8.91µM	0	0
COC1=CC(=O)c2ccccc2C1=O	0	0	0	0	5µM	0
O=C(Cn1ncc(Cl)c(Cl)c1=O)NC1CCS(=O)(=O)C1 (centres undefined)	0	0	0	-	0	0
COc1cc(/C=C2/C(=O)CNC2=O)ccc1O	0	0	0	0	0	0
O=C(Nc1ccccc1C(=O)N/N=C/c1ccccc1)c1ccco1	0	0	0	-	0	0
CCOc1ccc(C(=O)Nc2nnc(SCC(=O)NCC3CCCO3)s2)cc1 (centres undefined)	0	0	0	-	?	0
CCOc1ccc(S(=O)(=O)NCc2ccccn2)c(C)c1C	0	0	0	0	0	0
O=C(O)c1cccc(COc2ccc3c(c2)CCC3)c1	0	0	0	22.4µM	0	0
CC(=O)NC1=NN(C(C)=O)C(C)(c2ccccc2)S1 (centres undefined)	0	0	0	32µM	?	0
SMILES	Eya2 phos inh	Six1-Eya2 inh	CtBP-E1A inh	L3MBTL1 inh	uPA generation	USP2a inh
COc1cc2c(cc1OC)-c1cc(Nc3ccc(N(C)C)cc3)nc(=O)n1CC2	0	-69	-69	?	0	0
CCc1ccc(N2CC(C(=O)N/N=C/c3cc([N+](=O)[O-])ccc3O)CC2=O)cc1 (centres undefined)	0	-80	-88	?	0	0
CCO[C@@H]1OC(C(=O)NCc2nc3ccccc3[nH]2)=C[C@H](C2CC2)[C@H]1CCCO	0	0	0	0	4.5µM	0
O=C(Nc1ccc2ccccc2n1)c1ccccc1Cl	0	0	0	-	?	0
O=C1C2CCCN2C(c2ccc(F)cc2)N1c1ccc(Cl)cc1 (centres undefined)	0	0	0	-	5µM	0
COc1cccc(N/N=C(\C#N)S(=O)(=O)C(C)(C)C)c1	0	0	0	-	0	0
